# High-throughput results as filed in PubChem BioAssay.
# TDP-43 rescue: inhibitors of TDP-43 toxicity in yeast | yeast TDP-43 toxicity rescue, BacTiter-Glo growth, 24 h | Potency, µM (titrated, usually from 46.1 µM), actives largely listed as activators | hit rate 0.45% among 45,000; active means well fitted activation curve with a large enough effect; further: 0% is about no effect; nearly all actives have a fitted effect of over 55% in size
#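 TDP-43-expressing yeast, pregrown in raffinose, seeded at OD600 0.02 in galactose medium with compound for 24 hr at 30 deg C. Growth read by BacTiter-Glo luminescence, so rescue of toxicity appears as activation.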
# Active calls of the source: *; i = inactive. Many of the other results were omitted from the sample, so hits are more common in it than they were. Potency means the concentration at half of the fitted maximal effect.
SMILES,TDP-43 rescue
O=C(N/N=C/C(Br)=C\c1ccccc1)c1ccco1,10µM*
CC(Oc1ccc(F)cc1)C(=O)Nc1cc(-c2ccc(F)c(F)c2)no1 (configuration not stated),i
COc1cccc(N2CCN(c3c4c(nc5nncn35)CCC4)CC2)c1,i
CSc1nnc2c(n1)OC(c1cccc(O)c1Cl)Nc1ccccc1-2 (configuration not stated),i
Clc1ccccc1-c1cnc2sc(NCc3ccc4c(c3)OCO4)nn12,5.01µM*
COc1ccc(CNCCC(c2ccc(C)cc2)c2ccco2)cc1 (configuration not stated),i
O=Cc1cn(CC(=O)N2CCCCC2)c2ccccc12,i
Cc1ccc(OC(C)C(=O)Nc2ccc(Cl)cn2)c([N+](=O)[O-])n1 (configuration not stated),i
Cc1ccc(C(=O)N2c3ccc(C)cc3C(C)(c3ccccc3)CC2(C)C)cc1 (configuration not stated),i
COc1cc(-c2nc3ncccn3c2Nc2ccc(C)cc2C)ccc1O,i
O=C(Nc1ccc2ccccc2c1)c1ccccc1O,i
COc1cc(OC)cc(C(=O)N[C@H](C(=O)Nc2nc(-c3ccc(F)c(F)c3)cs2)C(C)C)c1,i
NC(Cc1ccccc1)C(=O)N1CCCCC1 (configuration not stated),i
CC(=O)c1c(C)[nH]c(C(=O)Nc2nc(-c3ccccc3)c(C)s2)c1C,i
Cc1ccc(C2CC(c3cccs3)=NN2C(=O)CCl)cc1 (configuration not stated),12.6µM*
O=C(Nc1ccc(Oc2cccnc2)cc1)c1ccccc1Cl,i
O=C(NCc1cccc(Cl)c1)c1ccc(-c2ccc(F)c(F)c2)c2ccoc12,i
Cc1ccc(CN2C(=O)c3ccccc3CC2(C)C(=O)NC2CCCCC2)cc1 (configuration not stated),i
Cc1ccc(S(=O)(=O)N2CCCC2C(=O)Nc2ccc(Br)cc2)cc1 (configuration not stated),12.6µM*
C[C@H](NC(=O)CCCn1nnc2ccccc2c1=O)C(=O)O,i
CSc1ncccc1C(=O)NCc1nnc2ccccn12,i
CC(OC(=O)c1ccc([N+](=O)[O-])o1)C(=O)Nc1nc(-c2ccc(F)c(F)c2)cs1 (configuration not stated),i
Cc1ccc2cc3cc(C(=O)N(C)c4ccccc4C)oc3nc2c1,i
CCOC(=O)CN1C(=O)c2cccnc2Oc2ccccc21,i
COc1cccc(CNC(=O)c2oc3ccc4c(c3c2C)C(=O)CC(C)(C)O4)c1OC,i
SMILES,TDP-43 rescue
Cc1ccc(C)c(CN2C(=O)c3ccccc3S(=O)(=O)c3ccc(C(=O)N4CCc5ccccc54)cc32)c1,i
CCn1c2ccccc2c2cc(CN3CCN(Cc4ccccc4Cl)CC3)ccc21,i
CC1CCCCC1NC(=S)NC(=O)c1ccccc1Br (configuration not stated),i
CC1CCN(S(=O)(=O)c2ccc3c(c2)CCN3C(=O)Nc2ccccc2Br)CC1,i
O=C(CN(Cc1ccccc1)S(=O)(=O)c1ccc(F)cc1)NCc1cccnc1,i
Cc1ccc(NC(=O)COc2ccc(-c3nn(C)c(=O)c4ccccc34)cc2)c(C)c1,i
CCN(c1ccc(C)cc1)S(=O)(=O)c1nnc(NC(=O)C2CCCCC2)s1,i
C[n+]1cccc2c(Br)ccc([O-])c21,i
COC(=O)c1cc2sc(C)cc2n1Cc1nc(-c2cccc(Br)c2)oc1C,i
CCOC(=O)CSc1nc2sc3c(c2c(=O)n1Cc1ccccc1)CC(C)CC3 (configuration not stated),i
Cc1cccc(C2c3[nH]c4ccccc4c3CCN2Cc2ccc(C)s2)n1 (configuration not stated),i
CC1=NN(C(=O)COc2ccc(C)c(C)c2)C(O)(c2ccccc2)C1 (configuration not stated),i
Cn1nccc1-c1coc2c(C(=O)NCC3CCOCC3)cccc12,i
CCOc1ccccc1NC(=O)COC(=O)/C=C/c1cccs1,i
N/C(=N\OC(=O)c1cccc(Cl)c1)c1cccnc1,11.2µM*
CC(NS(=O)(=O)c1ccc2c(c1)OCCO2)c1ccccc1 (configuration not stated),i
Cc1ccc2nc(-c3cccc(NC(=O)CSc4ccc(Cl)cc4)c3)oc2c1,i
COc1ccc(-c2csc3ncnc(N4CCN(c5ccccc5OC)CC4)c23)cc1,14.1µM*
Cc1sc(NC(=O)c2ccco2)nc1-c1ccccc1,12.6µM*
O=[N+]([O-])c1cccc(/C=N/n2cnnc2)c1,i
COc1ccc(-n2ncc3c2ncn2nc(-c4ccc(OC)c(OC)c4)nc32)cc1,i
Cc1cc(C)c(S(=O)(=O)N2CCN(C(=O)c3cc4ccccc4o3)CC2)c(C)c1,i
c1ccc(-c2cc3nc(NCc4cccs4)ccn3n2)cc1,i
Cc1c(C(=O)N(Cc2ccc(N(C)C)cc2)Cc2ccco2)oc2cc(Br)ccc12,i
COc1cc(C(=O)Nc2sc3c(c2C#N)CCCC3)c(Br)c(OC)c1OC,i
SMILES,TDP-43 rescue
Cc1ccc(NC(=O)C2CCCN2S(=O)(=O)c2ccc3c(c2)n(C)c(=O)c(=O)n3C)cc1 (configuration not stated),i
O=S(=O)(NCCc1csc(-c2ccccc2)n1)c1ccc2c(c1)OCCO2,17.8µM*
Clc1ccc2nc(NCc3ccccc3)c3nncn3c2c1,i
Cc1ccccc1OCC(=O)OCn1nnc2ccccc2c1=O,i
Cc1cccc2c1N(Cc1ccccc1OCCC(C)C)C(=O)C2=O,i
COc1ccc(NC(=O)c2cc(S(=O)(=O)NCC3COc4ccccc4O3)ccc2F)cc1 (configuration not stated),25.1µM*
O=C(COc1c(F)c(F)c(C(F)(F)F)c(F)c1F)Nc1ccc(N2CCOCC2)c(Cl)c1,12.6µM*
O=C(Nc1cc2c(cc1C(=O)c1ccc(Br)cc1)OCCO2)c1ccc(Cl)cc1,i
COc1ccccc1N1CCN(c2cnccn2)CC1,i
COc1ccc(Br)cc1C(=O)Nc1ccc(N2CCCC2)cc1,i
CC(=O)c1ccc(C(=O)N2CCc3c([nH]c4ccccc34)C2c2cccc(C)n2)s1 (configuration not stated),12.6µM*
CCCCN1CCc2nc(N3CCN(c4ncccn4)CC3)ncc2C1,i
Cc1cc(NC(=O)c2cccc([N+](=O)[O-])c2)n(-c2ccccc2)n1,i
N#Cc1ccccc1Cn1c(=O)n(CCCC(=O)NCc2ccc3c(c2)OCO3)c(=O)c2sccc21,i
COc1ccccc1/C=N/NC(=O)c1c(-c2ccccc2)noc1C,i
O=C(Nc1ccc(F)c(Cl)c1)C1Cc2ccccc2CN1S(=O)(=O)c1ccc(F)cc1 (configuration not stated),i
CCCSc1ncc(Cl)c(C(=O)N(Cc2ccc(N(C)C)cc2)C2CCS(=O)(=O)C2)n1 (configuration not stated),i
Cc1ccc(S(=O)(=O)N(C)C)cc1NC(=S)N1CCCCC1CO (configuration not stated),i
COc1ccc(CC(=O)Nc2nc(-c3ccc(OC)c(OC)c3)cs2)cc1OC,i
COCCNC(=S)N/N=C(\C)c1cc2ccccc2o1,12.6µM*
COc1ccc(-c2csc(NCc3ccco3)n2)cc1C,17.8µM*
Cc1nc(NC(=O)c2ccco2)sc1C(=O)O,i
